The record followed here is PubChem BioAssay (NCI).

The structures appear in SMILES notation. The panel holds about 83,000 compounds, 20% with a hit somewhere; the sample as a whole holds those more often.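 Method: cells in 96-well plates; compound added at one concentration; 48 h incubation; percent growth measured; values under 10 scored active.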 Values without a mark were called inactive. Calls of active or inactive are those of the source.

The subject of the first assay is UO-31 renal. In words: NCI-60 one-dose screen, 48 h (100 = growth as untreated, 0 = no growth, -100 = all killed). Particulars: 10 µM unless noted.
With `FC(F)(F)c1cc(-c2nnc3n2N=C(N2CCCC2)CS3)cc(C(F)(F)F)c1`, the growth is 48.8%.
Same read-out and setting: in the case of `Clc1ccc(C2=NN(c3ccc(Cl)cc3)C(c3cccc(Nc4ccnc5cc(Cl)ccc45)c3)C2)cc1` (configuration not stated) it was 50.7%; in that of `C=CCN(/C=C/CN(CC=C)CC=C)CC=C`, 90.1%.
Same read-out and setting: to `COc1ccc(-c2nnc3c4[nH]cnc4ncn23)c(OC)c1` belongs 23.3%.
Still for that read-out and setting: in the case of `Cc1ccc(S(=O)(=O)NCCN2c3nc4ccccc4cc3Sc3cc4ccccc4nc32)cc1` it was -32% (active).
For `O=C(CNC(=O)c1cccc2ccccc12)Nc1ccccc1Oc1cccc(O)c1`, the growth was 44.5% [5 µM].
Still for that read-out and setting: to `COc1ccc2c(=O)c(OC)c(-c3cc(OC)c(OC)c(OC)c3)oc2c1` belongs -82.5% (active); to `COc1cnc2c(c1)C(=O)c1c-2n(CCCN2CCC(O)CC2)c(=O)c2cc(F)ccc12`, -89.4% (active); to `O=C(/C=C/c1c(-c2ccccc2)[nH]c2ccccc12)S(=O)(=O)c1ccccc1`, 31%.
The same measure, in the same setting: to `O=C(Nc1nc2c(C(F)(F)F)cccc2s1)c1cc(Cl)ccc1O` belongs -10.9% (active); to `CCN(CC)CCOCC[C@H]1CC[C@H]2[C@@H]3[C@H](C)Cc4cc(OS(N)(=O)=O)ccc4[C@H]3CC[C@]12C`, -80.8% (active).
Turning to `NS(=O)(=O)c1ccc(N2CC(c3nc4ccccc4[nH]3)CC2=O)cc1` (configuration not stated), the growth is 76.6%.
Still for that read-out and setting: to `COc1cnc2c(c1)C(=O)c1c-2n(CCCN2CCCC2)c(=O)c2cc(F)ccc12` belongs -96.2% (active); to `COc1ccc(-n2cnc3cc(C(=O)N4CCCCC4)ccc32)cc1`, 97.4%.
Take `COc1cc(-c2n[nH]nc2-c2ccccn2)cc(OC)c1OC`: the growth is 87.7%.
`COc1cc(C2=NN(C=O)C(c3cccc(Nc4ccnc5cc(Cl)ccc45)c3)C2)cc(OC)c1OC` (configuration not stated): the growth is 68.7%.
Still for that read-out and setting: in the case of `Cc1sc2nc(NCc3ccccc3)[nH]c(=O)c2c1C` it was 74.6%; in that of `CC(=O)N1N=C(c2ccc(Nc3nc(NCCO)nc(NCCO)n3)cc2)CC1c1ccc(Cl)cc1` (configuration not stated), 96.9%; in that of `COc1ccc(N2CCN(CC(=O)N3CCN(c4nnc(-c5ccc(Cl)cc5)c(-c5ccc(Cl)cc5)n4)CC3)CC2)cc1`, 21.2%.
The same measure, in the same setting: in the case of `C1CCC(C(CC2CCCCN2)C2CCCCC2)CC1` (configuration not stated) it was 11.9%; in that of `Cc1cc2c(cc1C)[n+](Cc1ccc3ccccc3c1)cn2Cc1ccc2ccccc2c1`, -57.1% (active); in that of `COc1ccc(Oc2ccccc2NC(=O)CNC(=O)c2cccc3ccccc23)cc1`, 42.4% [5 µM].
Same read-out and setting: in the case of `CC(=O)N1N=C(c2ccc3c(c2)OCO3)CC1c1c(C)nn(-c2ccccc2)c1N(C)Cc1ccccc1` (configuration not stated) it was 51.9%; in that of `COc1ccc(C(=O)/C=C/c2cccc(Nc3ccnc4cc(Cl)ccc34)c2)cc1`, 6.64% (active); in that of `COc1cc(C2CC(C3C(=O)N(C)C(=O)N(C)C3=O)=NN2c2cc(Cl)cc(Cl)c2)cc(OC)c1OC` (configuration not stated), 83.2%.
As for `O=C1NC(=O)/C(=C\c2ccco2)S1`, the growth is 67.5%.
The same measure, in the same setting: in the case of `COc1ccc2nc(-c3ccc(Cl)cc3)cc(-c3nnc(SCC(=O)Nc4ccc(C(C)=O)cc4)n3-c3ccccc3)c2c1` it was 84.4%; in that of `O=C(CNC(=O)c1cccc2ccccc12)Nc1ccccc1Cc1ccccc1`, 60.7% [5 µM]; in that of `CCCCc1n(Cc2ccc3ccccc3c2)cc[n+]1Cc1ccc2ccccc2c1`, 18.9%.
The same measure, in the same setting: to `COc1cc(C2CC(C3C(=O)N(C)C(=O)N(C)C3=O)=NN2C=O)cc(OC)c1OC` (configuration not stated) belongs 101%; to `Nc1ncnc2c1CN(Cc1ccccc1)CC2`, 76.2%.
On the same count and under the same terms, in the case of `CCOC(=O)c1sc(NC(=O)COc2cccc(/C=C3\Cc4ccc(Cl)cc4C3=O)c2)nc1C` it was -17.4% (active); in that of `COC(=O)[C@H](CCCCNC(=O)OCc1ccccc1)NC(=O)[C@@H](NC(=O)Nc1cc(C(F)(F)F)cc(C(F)(F)F)c1)C(C)C`, -88.6% [100 µM] (active); in that of `CCN(CC)c1ccc(C(=C2C=CC(=[N+](CC)Cc3cccc(S(=O)(=O)O)c3)C=C2)c2ccc(N(CC)Cc3cccc(S(=O)(=O)O)c3)cc2)cc1`, 45.4%.
In the case of `O=C(CNC(=O)c1cccc2ccccc12)Nc1ccccc1Oc1ccc(O)cc1`, the growth is 45.2% [5 µM].
Take `COc1cc(C(=O)/C=C/c2cccc(Nc3ccnc4cc(Cl)ccc34)c2)cc(OC)c1OC`: the growth is -87.9% (active).
The same measure, in the same setting: to `CN1C(=O)C(C2=NN(C=O)C(c3ccc(F)cc3)C2)C(=O)N(C)C1=O` (configuration not stated) belongs 96.6%; to `O=CN1N=C(c2ccc(Nc3ccnc4cc(Cl)ccc34)cc2)CC1c1ccc(Cl)cc1` (configuration not stated), 20.6%; to `COc1cccc(-c2nc3cc(NC(=O)c4ccc(Cl)c(C#N)c4)ccc3o2)c1`, 34.3%.

Another assay deals with TK-10 renal. The description is as above. Particulars: 10 µM unless noted.
`FC(F)(F)c1cc(-c2nnc3n2N=C(N2CCCC2)CS3)cc(C(F)(F)F)c1`: the growth was -22.1% (active).
On the same count and under the same terms, in the case of `Clc1ccc(C2=NN(c3ccc(Cl)cc3)C(c3cccc(Nc4ccnc5cc(Cl)ccc45)c3)C2)cc1` (configuration not stated) it was 95.2%; in that of `C=CCN(/C=C/CN(CC=C)CC=C)CC=C`, 96.9%; in that of `COc1ccc(-c2nnc3c4[nH]cnc4ncn23)c(OC)c1`, 10.8%.
As for `Cc1ccc(S(=O)(=O)NCCN2c3nc4ccccc4cc3Sc3cc4ccccc4nc32)cc1`, the growth is 84.5%.
On the same count and under the same terms, in the case of `O=C(CNC(=O)c1cccc2ccccc12)Nc1ccccc1Oc1cccc(O)c1` it was 42% [5 µM]; in that of `COc1ccc2c(=O)c(OC)c(-c3cc(OC)c(OC)c(OC)c3)oc2c1`, 124%; in that of `O=C(/C=C/c1c(-c2ccccc2)[nH]c2ccccc12)S(=O)(=O)c1ccccc1`, 121%.
Same read-out and setting: to `O=C(Nc1nc2c(C(F)(F)F)cccc2s1)c1cc(Cl)ccc1O` belongs 10.2%; to `CCN(CC)CCOCC[C@H]1CC[C@H]2[C@@H]3[C@H](C)Cc4cc(OS(N)(=O)=O)ccc4[C@H]3CC[C@]12C`, -56.8% (active); to `NS(=O)(=O)c1ccc(N2CC(c3nc4ccccc4[nH]3)CC2=O)cc1` (configuration not stated), 128%.
On the same count and under the same terms, to `COc1ccc(-n2cnc3cc(C(=O)N4CCCCC4)ccc32)cc1` belongs 110%; to `COc1cc(-c2n[nH]nc2-c2ccccn2)cc(OC)c1OC`, 151%.
Turning to `COc1cc(C2=NN(C=O)C(c3cccc(Nc4ccnc5cc(Cl)ccc45)c3)C2)cc(OC)c1OC` (configuration not stated), the growth is 87.9%.
Still for that read-out and setting: in the case of `Cc1sc2nc(NCc3ccccc3)[nH]c(=O)c2c1C` it was 67%; in that of `CC(=O)N1N=C(c2ccc(Nc3nc(NCCO)nc(NCCO)n3)cc2)CC1c1ccc(Cl)cc1` (configuration not stated), 83.3%.
On to `COc1ccc(N2CCN(CC(=O)N3CCN(c4nnc(-c5ccc(Cl)cc5)c(-c5ccc(Cl)cc5)n4)CC3)CC2)cc1`, for which the growth is 84.2%.
Still for that read-out and setting: to `Cc1cc2c(cc1C)[n+](Cc1ccc3ccccc3c1)cn2Cc1ccc2ccccc2c1` belongs -87.7% (active); to `COc1ccc(Oc2ccccc2NC(=O)CNC(=O)c2cccc3ccccc23)cc1`, 47.6% [5 µM]; to `COc1cccc(N2CCN(CC(=O)N3CCN(c4nnc(-c5ccc(Cl)cc5)c(-c5ccc(Cl)cc5)n4)CC3)CC2)c1`, 93.8%.
The same measure, in the same setting: in the case of `CC(=O)N1N=C(c2ccc3c(c2)OCO3)CC1c1c(C)nn(-c2ccccc2)c1N(C)Cc1ccccc1` (configuration not stated) it was 80.9%; in that of `COc1ccc(C(=O)/C=C/c2cccc(Nc3ccnc4cc(Cl)ccc34)c2)cc1`, -11% (active); in that of `COc1cc(C2CC(C3C(=O)N(C)C(=O)N(C)C3=O)=NN2c2cc(Cl)cc(Cl)c2)cc(OC)c1OC` (configuration not stated), 94.1%.
Still for that read-out and setting: in the case of `O=C(CNC(=O)c1cccc2ccccc12)Nc1ccccc1Cc1ccccc1` it was 49.6% [5 µM]; in that of `CCCCc1n(Cc2ccc3ccccc3c2)cc[n+]1Cc1ccc2ccccc2c1`, -10.4% (active).
With `Nc1ncnc2c1CN(Cc1ccccc1)CC2`, the growth was 108%.
Same read-out and setting: to `CCOC(=O)c1sc(NC(=O)COc2cccc(/C=C3\Cc4ccc(Cl)cc4C3=O)c2)nc1C` belongs 145%; to `COC(=O)[C@H](CCCCNC(=O)OCc1ccccc1)NC(=O)[C@@H](NC(=O)Nc1cc(C(F)(F)F)cc(C(F)(F)F)c1)C(C)C`, -44% [100 µM] (active); to `CCN(CC)c1ccc(C(=C2C=CC(=[N+](CC)Cc3cccc(S(=O)(=O)O)c3)C=C2)c2ccc(N(CC)Cc3cccc(S(=O)(=O)O)c3)cc2)cc1`, 69.5%.
The same measure, in the same setting: to `O=C(CNC(=O)c1cccc2ccccc12)Nc1ccccc1Oc1ccc(O)cc1` belongs 43.6% [5 µM]; to `COc1cc(C(=O)/C=C/c2cccc(Nc3ccnc4cc(Cl)ccc34)c2)cc(OC)c1OC`, -39.5% (active).
Same read-out and setting: to `CN1C(=O)C(C2=NN(C=O)C(c3ccc(F)cc3)C2)C(=O)N(C)C1=O` (configuration not stated) belongs 99.1%; to `COc1cccc(-c2nc3cc(NC(=O)c4ccc(Cl)c(C#N)c4)ccc3o2)c1`, -12.5% (active).
